Structures are written as SMILES.

The nature of the experiment: anti-His antibody binders, primary screen, artefact control for SMM control protein annotation, biochemical, small-molecule microarray, 635 nm fluorescence (AID 1128).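 Also: score merges feature fluorescence with signal-to-noise for each printed compound spot.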 Conditions: anti-His Alexa647 antibody binding, higher = more signal.
In the case of `O=[N+]([O-])c1ccc(C[n+]2ccc3ccc(O)cc3c2)o1`, the composite z-score worked out at 0.0131.

For the molecule `O=C1O[C@@H](c2ccccc2)[C@@H](c2ccccc2)N2[C@@H](c3ccccc3OCCO)[C@]3(C(=O)Nc4ccc(C#CC5=CCCCC5)cc43)[C@@H](C(=O)O)[C@H]12`, the composite z-score was found to be 1.91.

In turn, `CCC#CCN(Cc1ccccc1Br)[C@H](/C=C/c1ccccc1)[C@@H](O)Cc1ccccc1` showed a composite z-score of 0.017.

For `COCCOC(=O)N1C(=O)[C@@]2(c3cc(C#CC4(O)CCCCCC4)ccc31)[C@H](C(=O)N1CCCCCCC1)[C@H]1C(=O)O[C@H](c3ccccc3)[C@H](c3ccccc3)N1[C@@H]2c1ccc(O)cc1`, the composite z-score was 1.25.

As for `C[N+](C)(C)CCCCNC(=O)[C@@H]1C[C@@H]2C(=O)N3CCC[C@H]3C(=O)N2[C@@H]1c1cccc(OCCO)c1`, the composite z-score stood at 2.72.

Regarding `C=CCN1C(=O)[C@]2(O[C@H](CCn3cc(CCO)nn3)[C@@H]([Si](C)(C)c3ccc(OC)cc3)[C@@H]2C)c2cc(NC(=O)c3ccc(OC)cc3)ccc21`, the composite z-score stood at 0.94.

The molecule `CO[C@H]1COC(=O)[C@@H](Cc2ccccc2)NC(=O)[C@@H](C)COC(=O)CC=C[C@@H]1C` displayed a composite z-score of -0.28.

In the case of `O=C1C2C=CC(C(O)c3ccccc3)N(n3cnnc3)C2C(=O)N1Cc1ccccc1` (stereo unspecified), the composite z-score is 0.0968.

Consider `C=C(COC)/C(=C/C[C@@H](OC(=O)c1ccncc1)c1ccc(OCCO)cc1)c1cc(C(=O)OC)ccc1OC`, for which the composite z-score was determined as 2.06.

The molecule `O=C1C[C@@](C(=O)NCCN2CCOCC2)(c2ccc([N+](=O)[O-])cc2)[C@@H](c2ccc(CO)cc2)N1C1CCCCC1` had a composite z-score of 0.926.

The molecule `COc1ccc(NN2C(C(O)c3cc(OC)c(OC)c(OC)c3)C=CC3C(=O)N(C4CCCCC4)C(=O)C32)cc1` (stereo unspecified) returned a composite z-score of 0.717.

Turning to `C=C(C)[C@@H]1CC=C(C(O)C2C=CC3C(=O)NC(=O)C3N2Nc2ccccn2)CC1` (stereo partly specified), the composite z-score stood at 2.31.

In turn, `O=C1OCCC/C=C\[C@H]2OC34C=CCN(CCN5CCOCC5)C(=O)[C@H]3N(CCCCCO)C(=O)[C@@H]4C12` (stereo partly specified) displayed a composite z-score of -0.265.

The molecule `NC(=O)NCC#Cc1ccc2c(c1)[C@]1(C(=O)N2)[C@H](C(N)=O)[C@H]2C(=O)O[C@H](c3ccccc3)[C@H](c3ccccc3)N2[C@@H]1c1ccccc1OCCO` showed a composite z-score of -0.22.

In turn, `COc1ccc([Si](C)(C)[C@H]2[C@H](CCO)O[C@@]3(C(=O)N(Cc4ccccc4)c4ccc(N5C(=O)c6cccc7cccc5c67)cc43)[C@@H]2C)cc1` returned a composite z-score of 1.38.

On to `CN(C)c1ccc(C(O)C2C=CC3C(=O)NC(=O)C3N2Nc2ccc(Cl)cc2Cl)cc1` (stereo unspecified), for which the composite z-score was -0.129.

Consider `COC(=O)C(CC#Cc1ccc2c(c1)[C@]1(C(=O)N2)[C@H](C(=O)N2CCCCCCC2)[C@H]2C(=O)O[C@H](c3ccccc3)[C@H](c3ccccc3)N2[C@@H]1c1ccc(O)cc1)C(=O)OC`, for which the composite z-score was -0.231.

The molecule `C=CCNC(=O)[C@@H]1[C@H]2C(=O)O[C@H](c3ccccc3)[C@H](c3ccccc3)N2[C@H](c2ccc(OCCO)cc2)[C@@]12C(=O)N(C(=O)OCCOC)c1ccc(C#CC3(O)CCCCCC3)cc12` yielded a composite z-score of 0.166.

On to `CC(C)[Si]1(C(C)C)O[C@@H](c2ccccc2)c2cc(C3CC3)nc(-c3ccc(Oc4ccccc4)cc3)c21`, for which the composite z-score was -1.14.

In turn, `[N-]=[N+]=NCc1ccccc1C[C@]1(C(=O)N2CCCCC2)N=C(c2ccc(OCCCO)cc2)O[C@H]1c1ccccc1CN=[N+]=[N-]` registered a composite z-score of 0.538.

`Cc1ccc(N2C(=O)c3ccccc3[C@@H](C(=O)NCC(F)(F)F)[C@@H]2c2ccc(CO)cc2)nc1` gave a composite z-score of -1.37.

For the molecule `CC(C)N1CC=CC23O[C@@H]4/C=C\CCCOC(=O)C4[C@H]2C(=O)N(CCO)[C@@H]3C1=O` (stereo partly specified), the composite z-score was -0.548.

Consider `O=C(NCC(F)(F)F)[C@@H]1c2ccccc2C(=O)N(Cc2ccccc2Cl)[C@H]1c1ccc(CO)cc1`, for which the composite z-score was determined as 0.752.

`C=CCNC(=O)[C@H]1[C@@H]2C(=O)O[C@@H](c3ccccc3)[C@@H](c3ccccc3)N2[C@@H](c2ccccc2OCCO)[C@]12C(=O)N(C(=O)OCCOC)c1ccc(C#CCC(C(=O)OC)C(=O)OC)cc12` had a composite z-score of 2.1.

The molecule `C[C@@H]1C=CCC(=O)OC[C@H]2O[C@@H](C=C[C@@H]2O)[C@H](C)C=CCC(=O)OC[C@H]2O[C@H]1C=C[C@@H]2O` showed a composite z-score of 0.106.

Turning to `Cc1ccc(S[C@]2(C(=O)NCCN3CCOCC3)CC(=O)N(C3Cc4ccccc4C3)[C@@H]2c2ccc(CO)cc2I)cc1`, the composite z-score was determined as 0.0031.

The molecule `CC(C)CNC(=O)[C@@]1(C)c2ccccc2C(=O)N(Cc2ccc(OC(F)(F)F)cc2)[C@H]1c1ccc(CO)cc1` had a composite z-score of 0.206.

Molecule `CO[C@H]1COC(=O)CC=C[C@@H](C)COC(=O)[C@@H](C)NC(=O)CC=C[C@@H]1C` showed a composite z-score of -0.505.

In turn, `C=C[C@H](OC)[C@@H](OC(=O)Nc1ccc(SC)cc1)c1ccc(O)c(F)c1` came in with a composite z-score of 0.705.

In the case of `[N-]=[N+]=NCc1ccccc1C[C@@]1(C(=O)N2CCOCC2)N=C(c2ccc(OCCCO)cc2)O[C@@H]1c1ccccc1N=[N+]=[N-]`, the composite z-score was 1.8.

Take `[N-]=[N+]=NCc1ccccc1C[C@@]1(C(=O)O)N=C(c2ccc(OCCCO)cc2)O[C@@H]1c1ccccc1N=[N+]=[N-]`: the composite z-score was found to be 1.36.

In the case of `CSCC[C@@H]1NC(=O)CC=C[C@@H](C)COC(=O)[C@H](CCSC)NC(=O)CC=C[C@@H](C)COC1=O`, the composite z-score was -0.158.

Regarding `C=C(COC)/C(=C/C[C@@H](OC(C)=O)c1cccc(OCCO)c1)c1cc(C(=O)OC)ccc1OC`, the composite z-score was -1.25.

`CCOC(=O)C[C@H]1[C@H](OC(=O)c2cc3ccccc3oc2=O)[C@@H](NC(=O)C2CCCCC2)c2cc(OCCCO)ccc2N1C(=O)c1ccc2ccccc2n1` had a composite z-score of 0.0957.

With `C=C(COC)C(=O)CC[C@H](OC(=O)c1ccccc1-c1ccccc1C(=O)O)c1cccc(OCCO)c1`, the composite z-score came to 2.49.

In turn, `C=CC[C@]1(C(=O)OC)N=C(c2ccc(OCCCO)cc2)O[C@H]1c1ccccc1CN=[N+]=[N-]` returned a composite z-score of 1.39.

The values are drawn from PubChem BioAssay.
